This is part of a sample that, as a whole, favours compounds with a hit. Of some 83,000 tested, about 20% had one in any assay.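 Cell lines were cultured in 96-well plates, exposed to a single compound concentration, and assessed for percent growth 48 hours later.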 Active and inactive are the calls of the source. Rule for the calls: active = growth percent below 10; inactive = the rest.
Tests used:
Experiment in all cases: NCI-60 one-dose screen, 48 h (100 = growth as untreated, 0 = no growth, -100 = all killed)
Conditions in all cases: 10 µM unless noted
NCI-H23 lung = tested on: NCI-H23 lung
NCI-H226 lung = tested on: NCI-H226 lung
NCI-H322M lung = tested on: NCI-H322M lung
HOP-62 NSCLC = tested on: HOP-62 NSCLC
NCI-H460 lung = tested on: NCI-H460 lung
HOP-92 NSCLC = tested on: HOP-92 NSCLC
NCI-H522 lung = tested on: NCI-H522 lung
A549/ATCC NSCLC = tested on: A549/ATCC NSCLC
786-0 renal = tested on: 786-0 renal
COLO 205 colon = tested on: COLO 205 colon

Measured: growth

Cc1ccc(C)c2c1sc1nc(N3CCOCC3)c(C#N)c(=O)n12
inactive: NCI-H23 lung 76.1% | NCI-H226 lung 89.6% | NCI-H322M lung 107% | HOP-62 NSCLC 94.2% | NCI-H460 lung 94.9% | HOP-92 NSCLC 71.7% | NCI-H522 lung 94.8% | A549/ATCC NSCLC 98.4% | 786-0 renal 104% | COLO 205 colon 104%

Cc1cc(O)cc(-c2nn(C)cc2-c2cc(N3CCOCC3)nc(-c3cccnc3)n2)c1
inactive: NCI-H23 lung 56.1% | NCI-H226 lung 36.7% | NCI-H322M lung 59.7% | HOP-62 NSCLC 49.3% | NCI-H460 lung 12.4% | NCI-H522 lung 13.1% | A549/ATCC NSCLC 39.3% | 786-0 renal 18.2% | COLO 205 colon 16.3%
active: HOP-92 NSCLC 6.01%

COc1ccc(N=C2NN=C(c3c[nH]c4ccccc34)CS2)cc1OC
inactive: NCI-H23 lung 67.7% | NCI-H226 lung 80.6% | NCI-H322M lung 70% | HOP-62 NSCLC 50.5% | NCI-H460 lung 26.9% | HOP-92 NSCLC 19.6% | A549/ATCC NSCLC 55% | 786-0 renal 54.8% | COLO 205 colon 57.9%
active: NCI-H522 lung -34.1%

COc1ccc2c(c1)CC[C@@H]1[C@@H]2CC[C@]2(C)c3c(cc(C#N)c4c3sc3ccccc34)C[C@@H]12
inactive: NCI-H23 lung 99.4% | NCI-H226 lung 99.2% | NCI-H322M lung 108% | HOP-62 NSCLC 99.5% | NCI-H460 lung 115% | HOP-92 NSCLC 62.4% | NCI-H522 lung 96.5% | A549/ATCC NSCLC 106% | 786-0 renal 111% | COLO 205 colon 110%

CNC(=O)NCC1OC(n2cnc3c(NC(=O)Nc4ccccc4)ncnc32)C2OC(=O)CC12 (stereo not given)
inactive: NCI-H23 lung 90.2% | NCI-H226 lung 99.2% | NCI-H322M lung 101% | HOP-62 NSCLC 94.2% | NCI-H460 lung 114% | HOP-92 NSCLC 71.2% | NCI-H522 lung 106% | A549/ATCC NSCLC 120% | 786-0 renal 98.3% | COLO 205 colon 110%

O=C(NNc1nc2cc(F)ccc2n2c(CN3CCOCC3)ccc12)c1ccccc1
inactive: NCI-H23 lung 19.7% | NCI-H226 lung 17.4% | NCI-H322M lung 25.1% | HOP-62 NSCLC 14.6% | HOP-92 NSCLC 27.8%
active: NCI-H460 lung 0.156% | NCI-H522 lung 9.17% | A549/ATCC NSCLC 2.97% | 786-0 renal 6.29% | COLO 205 colon 1.54%

CC(C)(C)OC(=O)CN1CCc2c(sc3ncnc(N4CCN(c5ccc(F)cc5)CC4)c23)C1
inactive: NCI-H23 lung 88.2% | NCI-H226 lung 73.1% | NCI-H322M lung 83.6% | HOP-62 NSCLC 93.2% | NCI-H460 lung 88.6% | HOP-92 NSCLC 84% | NCI-H522 lung 82% | A549/ATCC NSCLC 90.3% | 786-0 renal 81.8% | COLO 205 colon 86.4%

CCOC(=O)NC(=S)n1oc(=O)c2ccccc21
inactive: NCI-H23 lung 97.7% | NCI-H226 lung 102% | NCI-H322M lung 98.8% | HOP-62 NSCLC 99.4% | NCI-H460 lung 101% | HOP-92 NSCLC 86.2% | NCI-H522 lung 99.3% | A549/ATCC NSCLC 103% | 786-0 renal 111% | COLO 205 colon 103%

COc1cc(/C=C/c2cn[nH]c2-c2ccc(C)cc2)cc(OC)c1OC
inactive: NCI-H23 lung 56.2% | NCI-H226 lung 65.4% | NCI-H322M lung 56.7% | HOP-62 NSCLC 33.8% | NCI-H460 lung 17.1% | HOP-92 NSCLC 45.6% | NCI-H522 lung 23.1% | A549/ATCC NSCLC 29.2% | 786-0 renal 37.1% | COLO 205 colon 12.6%

Oc1c(CN2CCC(N3CCOCC3)CC2)cc(Cc2cc(CN3CCC(N4CCOCC4)CC3)c(O)c3ncccc23)c2cccnc12
active: NCI-H226 lung 2.53% | COLO 205 colon 9.1%
inactive: NCI-H23 lung 40.8% | NCI-H322M lung 37.6% | HOP-62 NSCLC 19.4% | NCI-H460 lung 10.5% | HOP-92 NSCLC 41.7% | NCI-H522 lung 15.4% | A549/ATCC NSCLC 18.5% | 786-0 renal 25.5%

O=C(c1ccc(Br)cc1)C(Br)C(c1ccc(Cl)cc1)C(c1ccccc1)[N+](=O)[O-] (stereo not given)
inactive: NCI-H23 lung 91.4% | NCI-H226 lung 99.3% | NCI-H322M lung 101% | HOP-62 NSCLC 99.7% | NCI-H460 lung 95.5% | HOP-92 NSCLC 107% | NCI-H522 lung 85.7% | A549/ATCC NSCLC 93.8% | 786-0 renal 90.3% | COLO 205 colon 110%

CCN(CC)CCN1C(=O)c2c(c3c4ccccc4[nH]c3c3ccc4ccccc4c23)C1=O
inactive: NCI-H226 lung 87.5% | NCI-H322M lung 87% | HOP-62 NSCLC 55.3% | NCI-H460 lung 16.3% | HOP-92 NSCLC 66.2% | NCI-H522 lung 67.8% | COLO 205 colon 78.7%
active: NCI-H23 lung -67.8% | A549/ATCC NSCLC -60.9% | 786-0 renal -96.7%

Cn1c(=O)[nH]c(=O)c2nc3c(nc21)-c1ccccc1C3=O
inactive: NCI-H23 lung 95.6% | NCI-H226 lung 92.2% | NCI-H322M lung 102% | HOP-62 NSCLC 94.3% | NCI-H460 lung 102% | HOP-92 NSCLC 100% | NCI-H522 lung 96.4% | A549/ATCC NSCLC 106% | 786-0 renal 101% | COLO 205 colon 114%

COc1ccc(-c2nc3ccc(C)cc3c3c2c(=O)n(C)c(=O)n3C)cc1OC
inactive: NCI-H23 lung 98.8% | NCI-H226 lung 108% | NCI-H322M lung 118% | HOP-62 NSCLC 112% | NCI-H460 lung 112% | HOP-92 NSCLC 99.2% | NCI-H522 lung 107% | A549/ATCC NSCLC 89.9% | 786-0 renal 103% | COLO 205 colon 109%

Cc1cc2oc(/C=C/c3ccccc3)cc(=O)c2c(C)c1Cl
inactive: NCI-H23 lung 88.8% | NCI-H226 lung 103% | NCI-H322M lung 110% | HOP-62 NSCLC 103% | NCI-H460 lung 105% | HOP-92 NSCLC 97% | NCI-H522 lung 93.8% | A549/ATCC NSCLC 91.6% | 786-0 renal 93.2% | COLO 205 colon 104%

COc1ccc(-c2nc(SCC(=O)Nc3nc4ccc(C)cc4s3)[nH]c(=O)c2C#N)cc1OC
inactive: NCI-H23 lung 103% | NCI-H226 lung 83.6% | NCI-H322M lung 101% | HOP-62 NSCLC 74.8% | NCI-H460 lung 100% | HOP-92 NSCLC 102% | NCI-H522 lung 105% | A549/ATCC NSCLC 105% | 786-0 renal 105% | COLO 205 colon 115%

O=S(=O)(N=C1C(Cl)=C(Cl)C(=NS(=O)(=O)c2ccccc2)C(Cl)=C1Cl)c1ccccc1
inactive: NCI-H23 lung 73.3% | NCI-H226 lung 97.5% | NCI-H322M lung 97.4% | HOP-62 NSCLC 91.5% | NCI-H460 lung 39.1% | HOP-92 NSCLC 134% | NCI-H522 lung 39.3% | A549/ATCC NSCLC 74.4% | 786-0 renal 118% | COLO 205 colon 98.4%

COc1cc2c(cc1-c1c(C)noc1C)ncc1nc(CN3CCOCC3)n([C@H](C)COC(F)F)c12
active: HOP-92 NSCLC 5.85% | NCI-H522 lung -0.0255%
inactive: NCI-H23 lung 45.4% | NCI-H226 lung 58% | NCI-H322M lung 38.5% | HOP-62 NSCLC 16.6% | NCI-H460 lung 51.9% | A549/ATCC NSCLC 37.6% | 786-0 renal 45.5% | COLO 205 colon 14.7%

Nc1cc(Br)cc2c1[nH]c(=O)c1ccccc12
inactive: NCI-H23 lung 83.4% | NCI-H226 lung 91.9% | NCI-H322M lung 109% | HOP-62 NSCLC 102% | NCI-H460 lung 93.4% | HOP-92 NSCLC 77.6% | NCI-H522 lung 98.1% | A549/ATCC NSCLC 91.7% | 786-0 renal 101% | COLO 205 colon 106%

Oc1ccc(-c2nc3ccc4[nH]ncc4c3c3c2CCCC3)c(F)c1
active: NCI-H522 lung -4.04%
inactive: NCI-H23 lung 29.5% | NCI-H226 lung 56.4% | NCI-H322M lung 37.8% | HOP-62 NSCLC 35.7% | NCI-H460 lung 29% | HOP-92 NSCLC 68.9% | A549/ATCC NSCLC 15.7% | 786-0 renal 29.4% | COLO 205 colon 77.4%

N#Cc1ccccc1-c1ccc(CN2C(=O)S/C(=C\c3ccc(Br)cc3)C2=O)cc1
inactive: NCI-H23 lung 96.6% | NCI-H226 lung 86.9% | NCI-H322M lung 101% | HOP-62 NSCLC 94.8% | NCI-H460 lung 106% | HOP-92 NSCLC 94.6% | NCI-H522 lung 94.8% | A549/ATCC NSCLC 97.3% | 786-0 renal 99.3% | COLO 205 colon 111%

COc1ccc(NC(=O)c2ccc(Nc3ncnc4c3cnn4-c3cccc(F)c3)cc2)cc1
inactive: NCI-H23 lung 103% | NCI-H226 lung 103% | NCI-H322M lung 103% | HOP-62 NSCLC 101% | NCI-H460 lung 102% | HOP-92 NSCLC 96.4% | NCI-H522 lung 96.9% | A549/ATCC NSCLC 101% | 786-0 renal 104% | COLO 205 colon 109%

CCN1CCN(CCNc2nccc(-c3c(-c4ccc(F)c(O)c4)nc4occn34)n2)S1(=O)=O
active: NCI-H226 lung 6.71% | NCI-H522 lung -3.38%
inactive: NCI-H23 lung 14% | NCI-H322M lung 64.3% | HOP-62 NSCLC 33.7% | NCI-H460 lung 34.9% | HOP-92 NSCLC 68.5% | A549/ATCC NSCLC 23% | 786-0 renal 56.7% | COLO 205 colon 29%

C=C1C(=O)O[C@H]2[C@H]1CC/C(COC(=O)/C=C\C(=O)NCc1ccc(Cn3c(=O)sn(CCCCl)c3=O)cc1)=C\CC[C@@]1(C)O[C@@H]21
inactive: NCI-H23 lung 84.1% | NCI-H226 lung 92.9% | NCI-H322M lung 107% | HOP-62 NSCLC 87.7% | NCI-H460 lung 93.4% | HOP-92 NSCLC 81.7% | A549/ATCC NSCLC 92.7% | 786-0 renal 67.7%
active: NCI-H522 lung -12% | COLO 205 colon 4.69%

Cc1cc(C)c2c(c1)N(C)c1ncnc(-n3c(C)nc4cc(C)ccc43)c1CC2C (stereo not given)
inactive: NCI-H23 lung 61.7% | NCI-H226 lung 61.6% | NCI-H322M lung 73.4% | HOP-62 NSCLC 43.7% | NCI-H460 lung 22.6% | HOP-92 NSCLC 11.2% | NCI-H522 lung 19.4% | A549/ATCC NSCLC 26.3% | 786-0 renal 30.1% | COLO 205 colon 54.1%

CN(C)CCCC1(c2ccc(F)cc2)OCc2cc(-c3csc4ccccc34)ccc21 (stereo not given)
active: NCI-H460 lung -89.9% | NCI-H522 lung 7.99% | COLO 205 colon -67.8%
inactive: NCI-H23 lung 48.2% | NCI-H226 lung 87.3% | NCI-H322M lung 27% | HOP-62 NSCLC 39.2% | HOP-92 NSCLC 26.4% | A549/ATCC NSCLC 24.4% | 786-0 renal 52.8%

CN(C)Cc1ccc(NC(=O)c2cncc(C#Cc3cnc(N)c4ncccc34)c2)cc1C(F)(F)F
active: A549/ATCC NSCLC -15.4% | 786-0 renal -73.4%
inactive: NCI-H23 lung 42.1% | NCI-H226 lung 76.7% | NCI-H322M lung 97% | HOP-62 NSCLC 79.8% | NCI-H460 lung 13.3% | HOP-92 NSCLC 73.9% | NCI-H522 lung 94.6% | COLO 205 colon 44.6%
